# Experimental data: the supplement of paper PMC9950053
# Counter-ions that a name gives are not always drawn.
# Tested on: Danio rerio larvae (5 dpf)
# Assay: excitability (activity period 17 minus period 16, 1-s interval sound) minus DMSO control (percentage points); higher = more acoustic excitability than DMSO larvae
# Settings: 10 µM; exposure time: 3 h pre-incubation + 3 h imaging
# Description: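 Wild-type 5 dpf zebrafish larvae (n=48 per drug, 96-well plates, 28.5 °C) were exposed to Tocris FDA-approved library compounds at 10 µM (0.1% DMSO) for 3 h before and 3 h during imaging. Images were taken every 6 s during visual (moving coloured lines) and acoustic stimuli, and larvae were tracked with the DeepLabCut-based Z-LaP Tracker. Each behavioural measure is the treated-group mean minus the DMSO vehicle control mean (n=844), in percentage points. This mapping covers compounds with 4-character plate codes.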
row,Structure (SMILES),excitability
1,N[C@@H]1C[C@H]1c1ccccc1 [Tranylcypromine hydrochloride],3.55
2,O=c1[nH]c2ccccc2n1C1CCN(CCCC(c2ccc(F)cc2)c2ccc(F)cc2)CC1 [Pimozide],-0.377
3,CC(C)C[C@H]1C(=O)N2CCC[C@H]2[C@]2(O)O[C@](NC(=O)[C@@H]3C=C4c5cccc6[nH]c(Br)c(c56)C[C@H]4N(C)C3)(C(C)C)C(=O)N12 [Bromocriptine mesylate],18.2
4,CCN(C)C(=O)Oc1cccc([C@H](C)N(C)C)c1 [Rivastigmine tartrate],3.52
5,CC[C@@H](C(N)=O)N1CCCC1=O [Levetiracetam],1.58
6,COc1cc2c(cc1OC)C1CC(=O)C(CC(C)C)CN1CC2 (stereo unspecified) [Tetrabenazine],22.4
7,CN1C[C@H](C(=O)N[C@]2(C)O[C@@]3(O)[C@@H]4CCCN4C(=O)[C@H](Cc4ccccc4)N3C2=O)C[C@@H]2c3cccc4[nH]cc(c34)C[C@H]21 [Dihydroergotamine mesylate],0.33
8,Cc1cccc([C@H](C)c2c[nH]cn2)c1C [Dexmedetomidine hydrochloride],5.7
9,C=C1C[C@@H]2[C@H](CC[C@]3(C)C(=O)CC[C@@H]23)[C@@]2(C)C=CC(=O)C=C12 [Exemestane],11.9
10,C=CCN1C[C@H](C(=O)N(CCCN(C)C)C(=O)NCC)C[C@@H]2c3cccc4[nH]cc(c34)C[C@H]21 [Cabergoline],12.4
11,CC(O)(CS(=O)(=O)c1ccc(F)cc1)C(=O)Nc1ccc(C#N)c(C(F)(F)F)c1 (stereo unspecified) [Bicalutamide],3.42
